Experimental data from PubChem BioAssay (NCI).
About 83,000 compounds went through this panel and 20% of them were active in at least one assay; those are over-represented in the sample as a whole.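 Negative percent growth values reflect cell death: -40 means 40% of the cells present at the start died, and -100 means all died.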 Values without a mark were called inactive. Active and inactive are the calls of the source.

system: UO-31 renal; test: NCI-60 one-dose screen, 48 h (100 = growth as untreated, 0 = no growth, -100 = all killed); conditions: 10 µM unless noted
Protocol: Growth inhibition of the UO-31 human tumor cell line is measured as a screen for anti-cancer activity. Cells are grown in 96 well plates and exposed to the test compound for 48 hours. Compounds are tested at a single concentration, which is 10^-5 M for most compounds. The reported endpoint is percent growth (GI% or GIPRCNT), where numbers from 0 - 100% represent growth inhibition, and numbers from -100% - 0 represent cell death. For example, a value of 40 represents 60% growth inhibition. A value of 0 means no net growth occurred over the course of the experiment. A value of -40 indicates 40% of cells at the beginning of the experiment died by the end of the experiment. A value of -100 means all cells are dead at the end of the experiment.
NCI-60 Human Tumor Cell Lines Screen was performed using the standard one-dose NCI protocol, which is described in more detail at https://dtp.cancer.gov/discovery_development/nci-60/default.htm.
Compounds with GIPRCNT values below 10 were considered active. Activity score was based on GIPRCNT using the following formula: […]
Score is 0 for GIPRCNT values of 100 or above, 50 for GIPRCNT values of 0, and 100 for GIPRCNT values of -100.

| Structure (SMILES) | growth |
| --- | --- |
| Cc1cccc(C)c1NCc1nc(-c2ccccc2)n[nH]1 | 90.6% |
| N#C/C(=C\c1ccc(-c2ccc(Br)cc2)o1)c1nc(-c2cccs2)cs1 | 82.1% |
| Oc1cc(/C=C/c2nc(N3CCOCC3)c3cc(Cl)c(Cl)cc3n2)cc(O)c1O | 95.2% |
| Cc1ccc(-c2nc([P+](c3ccccc3)(c3ccccc3)c3ccccc3)c(N3C[C@H]4C[C@H](C3)c3cccc(=O)n3C4)o2)cc1 | 83.6% |
| CC(C)=CCC[C@](C)(O)[C@H]1CC[C@]2(C)[C@@H]1CC[C@@H]1[C@@]3(C)C/C(=C/c4ccc(Br)cc4)C(=O)C(C)(C)[C@@H]3CC[C@]12C | 70.4% |
| COc1ccc(-c2cc(/C=C/C(=O)c3ccc(OC)c(OC)c3)[nH]n2)cc1 | 36.4% |
| Cn1cc(-c2csc(-c3cn(CCCN4CCCCC4)c4ccc(F)cc34)n2)c2cccnc21 | 78.2% |
| COC(=O)[C@]12CC[C@@H](C)[C@H](C)[C@@H]1C1=CC[C@@H]3[C@@]4(C)C[C@@H](OC(C)=O)[C@H](O)[C@@](C)(COC(C)=O)[C@@H]4[C@H](O)C[C@@]3(C)[C@]1(C)CC2 | -81.6% (active) |
| C=C1C(=O)O[C@H]2[C@H]1CC/C(Cn1cc(-c3ccc(OC)cc3)nn1)=C\CC[C@@]1(C)O[C@@H]21 | -86.2% (active) |
| CCSc1ncnc2c1ncn2C1OC(CO)C(O)C1O (stereo not given) | 24.5% |
| COc1ccc2c(c1)c(-c1nc(-c3c[nH]c4ncccc34)cs1)cn2CCCN1CCCCC1 | 36.5% |
| COc1ccc(OCC(CO)N2CCN(c3ccccc3)CC2)cc1 (stereo not given) | 86.4% |
| COc1cc2c(cc1-c1c(C)noc1C)ncc1nc(C3CCCCC3)n([C@@H](C)COC(F)F)c12 | 23.6% |
| Cc1cc(N(CCCNc2ccnc3cc(Cl)ccc23)Cc2ccco2)nc(N2CCOCC2)n1 | 46.8% |
| COc1ccc2c(c1)C/C(=C\c1cc(-c3ccc4c(c3)OCO4)n[nH]1)C2=O | 75.1% |
| Nc1c(C(=O)Nc2c(Cl)cccc2Cl)sc2nc3c(cc12)CCCC3 | 84.3% |
| CCCCC[C@H]1C/C=C2/C(=O)C(Cl)=C[C@@H]2C/C=C\CCCC(=O)O1 | -100% (active) |
| Cc1csc(Nc2nc(-c3cccc(Br)c3)nc(C(Cl)(Cl)Cl)n2)n1 | 49.4% |
| CCCC1CCCCN1C(=O)OCC(C)C (stereo not given) | 74.5% |
| CCc1nnc(NC(=O)c2ccoc2COc2ccccc2)s1 | 60.7% |

| Structure (SMILES) | growth |
| --- | --- |
| C=C(C)[C@@H]1CC[C@]2(C=O)CC[C@]3(C)[C@H](CC[C@@H]4[C@@]5(C)C/C(=C/c6cccnc6)C(=O)C(C)(C)[C@@H]5CC[C@]43C)[C@@H]12 | -33.9% (active) |
| Cc1ccc(-c2nc([P+](c3ccccc3)(c3ccccc3)c3ccccc3)c(N3CCOCC3)o2)cc1 | 12% |
| O=C(/C=C/c1ccc2ccccc2c1)Nc1ncc(Cc2ccccc2)s1 | 43.5% |
| O=C(c1ccccc1)C(CN1CCOCC1)c1ccccc1 (stereo not given) | 11.2% |
| COC(=O)C(N)CSC(c1ccccc1)(c1ccccc1)c1ccccc1 (stereo not given) | 52.6% |
| O=C(/C=C/c1cccc2ccccc12)Nc1ncc(Cc2ccccc2)s1 | 32.2% |
| CC(=O)N1N=C(c2ccc(C)cc2)CC1c1ccc(Oc2ccc(Br)cc2)cc1 (stereo not given) | 39.2% |
| COc1cc2nc(Cl)nc(Nc3cccc(C(=O)/C=C/c4ccc(Cl)cc4)c3)c2cc1OC | 57.1% |
| CCN1CCN(c2nc(C)cc(N(CCCNc3ccnc4cc(Cl)ccc34)Cc3ccco3)n2)CC1 | 33.1% |
| COc1ccc(/C=C(\C#N)c2cc3ccccc3n2S(C)(=O)=O)cc1 | 56.2% |
| O=C(NC1=CC(=O)c2ccccc2C1=O)c1ccccc1 | -47.5% (active) |
| N#Cc1c(-c2ccco2)nc2c(c(-c3ccccc3)nn2-c2ccccc2)c1-c1ccc(O)cc1 | 92% |
| C#Cc1cc2c(N)c(C(=O)c3cc(OC)c(OC)c(OC)c3)[nH]c2cc1OC | 35.7% |
| N#C/C(=C\c1ccc(-c2ccc(Br)cc2)o1)c1nc(-c2ccco2)cs1 | 74.7% |
| O=C1CNCCN1 | 91.7% |
| C=C(C)[C@@H]1CC[C@]2(C)[C@H](CC=C3[C@@H]4CC(C)(C)CC[C@]4(C(=O)OC)CC[C@]32C)[C@@]1(C)CC/C(N)=N/O | 40.3% |
| Brc1cnc2[nH]cc(-c3nnc(-c4ccccc4)o3)c2c1 | 45.2% |
| CC/C=C\C[C@H]1CC=C2C(=O)C=C[C@@H]2CC=CCCCC(=O)O[C@@H](CCCCC)CC=C2C(=O)C=C[C@@H]2CC=CCCCC(=O)O[C@@H](CCCCC)CC=C2C(=O)C=C[C@@H]2CC=CCCCC(=O)O[C@@H](CCCCC)CC=C2C(=O)C=C[C@@H]2CC=CCCCC(=O)O1 | 9.76% [7.9 µM] (active) |
| CN1CCN(c2nc(-c3cccc4ccccc34)nc3sc4c(c23)CCCCCC4)CC1 | 46% |
| N#C/C(=C\c1ccc(-c2ccc(Cl)cc2)o1)c1nc(-c2ccco2)cs1 | 74.3% |
